Bioassay records as filed in PubChem BioAssay.
A selection: hits, their analogues and other compounds. The true share with any hit is near 6.3%.
tim23-1 inh: tim23-1 yeast growth inhibition. S. cerevisiae tim23-1 growth, BacTiter-Glo luminescence, 24 h. 1.3% of 330,000 active. inhibition, % at 20 µM. AID 463212;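 active = growth inhibition of the mutant yeast at or above 50%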;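 also: temperature-sensitive mutant grown at 25 °C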
Mdm2 MdmX PPI: human Mdm2/MdmX binding inhibition; O15151+Q00987; SaOS-2 split-luciferase Mdm2/MdmX complementation, luminescence; inhibition, % at 8 µM; 3% of 330,000 active;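 active = inhibition of at least 50% at 8 µM in the primary screen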
MPTP inh: inhibitors of mitochondrial permeability transition pore. isolated mouse mitochondria, Ca2+ swelling absorbance, 30 min. inhibition, % at 10 µM. 1.4% of 360,000 active. AID 602449;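 active = inhibition of 50% or more, scaled per plate between neutral and stimulator controls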
tim10-1 inh: inhibits growth of tim10-1 mutant yeast; AID 463190; S. cerevisiae tim10-1 ts strain growth, BacTiter-Glo, 24 h; 2.2% of 330,000 active; inhibition, % at 20 µM;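 active = inhibition of at least 40%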;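 also: mutant grown at 25 °C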
TIM10 inh: growth inhibitors of TIM10 yeast strain; S. cerevisiae TIM10 strain growth, BacTiter-Glo luminescence, 24 h; inhibition, % at 10 µM; 1.4% of 330,000 active;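 active = inhibition of 40% or more at the single tested concentration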;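 also: wild-type TIM10 isogenic control strain grown at permissive 25 °C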
Mdm2 MdmX conf: human Mdm2/MdmX binding inhibition, confirmed; luminescent assay; AID 489028; 55% of 10,000 active; shares compounds with Mdm2 MdmX PPI; inhibition, % at 8 µM; in the data active = inhibition above about 40%
FLuc counter: counter-screen for Mdm2/MdmX inhibitors: full-length luciferase; shares compounds with Mdm2 MdmX PPI; SaOS-2 full-length luciferase counterscreen, luminescence; inhibition, % at 8 µM; 77% of 6,200 active;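 active = mean inhibition at 8 µM reaching about 37%, which flags the compound as non-specific, limit read from the data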;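 also: p53-null SaOS-2 cells with luciferase driven by a doxycycline-inducible promoter; compound on cells about two nights before reading with doxycycline added after day one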
Hits are given with their value; 0 = inactive; - = not tested or not shown; ! = repeats disagree.

SMILES | tim23-1 inh | Mdm2 MdmX PPI | MPTP inh | tim10-1 inh | TIM10 inh | Mdm2 MdmX conf | others
CC(C)n1cc(/C=C/c2cc[n+](C)cc2)c2ccccc21 | 0 | 63 | 0 | 0 | 0 | 0
COc1ccc(Nc2oc(COc3cccc(C)c3)nc2C#N)cc1 | 0 | 63 | 0 | 0 | 0 | 48 | FLuc counter=90
Cc1ccc(C)c(CSc2nc3[nH]ncc3c(=O)[nH]2)c1 | 0 | 56 | 0 | 0 | 0 | 68 | FLuc counter=48
Cc1[nH]n(S(=O)(=O)c2ccccc2)c(=O)c1N=Nc1cccc(Cl)c1 | 0 | 0 | 0 | 0 | 0 | -
O=C1Nc2cccnc2N(C(=O)CCl)c2ccccc21 | 0 | 68 | 0 | 0 | 0 | 50 | FLuc counter=0
C[C@@H](c1ccccc1)N1C[C@H]2CCCN2c2cc(Br)ccc2S1(=O)=O | 0 | 53.8 | 0 | 0 | 0 | 42.5 | FLuc counter=41.4
c1ccc2c(C3OCC4(CCCCC4)CO3)cccc2c1 | - | - | 0 | - | - | -
Cc1cc(C)n(-c2nc(NCCN(C)C)c3c4c(sc3n2)COC(C)(C)C4)n1 | 0 | 65 | 0 | 0 | 0 | 0 | FLuc counter=63
OCCN1CCN(c2ncnc3c2ncn3[C@H]2CN(Cc3ccc(Cl)cc3)C[C@@H](CO)O2)CC1 | - | - | 0 | - | - | -
COc1nnc(-c2ccc(N3CCOCC3)c(NC(C)=O)c2)c2ccccc12 | 0 | 0 | 0 | 0 | 0 | -
COc1ccc(C(C#N)c2nc3ccccc3nc2Cl)cc1 (centres undefined) | 0 | 52 | 0 | 0 | 0 | 0
COc1cc(/C=N/Nc2nc(Nc3ccccc3)nc(-n3nc(C)cc3C)n2)cc(OC)c1OC | 0 | 69 | 0 | 0 | 0 | 66 | FLuc counter=78
O=C(CN1C(=O)NC2(CCCCC2)C1=O)Nc1cccc(Cl)c1Cl | 0 | 0 | 0 | 0 | 0 | -
CCNC(=O)C[C@@H]1C=C[C@@H](NS(=O)(=O)c2ccc(F)cc2)[C@@H](CO)O1 | - | - | 0 | - | - | -
C[C@H](CO)N1C[C@H](C)[C@H](CN(C)Cc2ccncc2)Oc2cc(-c3ccccc3F)ccc2S1(=O)=O | - | - | 0 | - | - | -
CCN1CCN(CCCNC(=O)c2cc3c(s2)-c2ccccc2OC3)CC1 | 0 | 0 | 0 | 0 | 0 | -
CCCCCNC(=O)C1C(=O)Nc2ccccc2C(=O)N1c1c(C)cccc1C (centres undefined) | - | - | 0 | - | - | -
COc1ccc2c(Cl)c(C(=O)NCCc3ccc(S(N)(=O)=O)cc3)sc2c1 | 0 | 0 | 0 | 0 | 0 | -
CC1(C(=O)NS(=O)(=O)c2ccccc2OC(F)(F)F)CCN1C(=O)c1ccccc1 (centres undefined) | - | - | 0 | - | - | -
Cc1ccc(CN=C(N)Nc2nc(C)cc(C)n2)cc1 | 0 | 68 | 0 | 0 | 0 | 59 | FLuc counter=63
COc1cc(NC(=O)CSc2nc(C)c(C)c(C)n2)cc(OC)c1 | 0 | 0 | 0 | 0 | 0 | -
COc1cccc(C(=O)Nc2nc3ccccc3[nH]2)c1 | 0 | 0 | 0 | 0 | 0 | -
Cc1ccc(C)c(-c2nnc(NC(=O)Cc3ccc(F)cc3)o2)c1 | 0 | 52 | 0 | 0 | 0 | 0
CC(=O)NC(c1ccc(F)c(F)c1)c1nc(-c2cccc(C(C)C)c2)cs1 (centres undefined) | - | - | 0 | - | - | -
Cc1ccsc1C(=O)N1CCCCCC1(C)C(=O)NCC(C)C (centres undefined) | - | - | 0 | - | - | -
SMILES | tim23-1 inh | Mdm2 MdmX PPI | MPTP inh | tim10-1 inh | TIM10 inh | Mdm2 MdmX conf | others
COc1ccc(C2C=CC(=O)CC2)c(OC)c1 (centres undefined) | - | - | 0 | - | - | -
COc1ccc(CCNc2nnc(Sc3nnnn3-c3ccccc3)s2)cc1OC | 0 | 78.9 | 0 | 0 | 0 | 69.7 | FLuc counter=83.1
CCOC(=O)c1cc(OC)c2cccc(CN3CCC(C)(C(=O)NCCOC)C3)c2c1 (centres undefined) | - | - | 0 | - | - | -
Cc1noc(C)c1NC(=O)N(C)C[C@H]1OCc2cnnn2CCCC(=O)N([C@@H](C)CO)C[C@H]1C | - | - | 0 | - | - | -
O=C1C(Cl)=C(NCCN2CCCCC2)C(=O)c2ccccc21 | 0 | 99 | 0 | 0 | 0 | 0
Cc1nn(-c2ccccc2Cl)c(Cl)c1/C=N/Nc1nc2ccccc2s1 | 0 | 87 | 0 | 0 | 0 | 96 | FLuc counter=56
